# Rows were chosen to be rich in hits. Some 17% of all compounds tested hit in one or more screens of this group.
# ClpP mod: qHTS Assay for Activators of ClpP; 340,000 tested, 1.9% active; AID 651965, 2013; Potency, µM (series often up to 57.5 µM), without a hit: top-dose activity change, negative = active; purified B. subtilis ClpP, FRET peptide cleavage, 20 min; active = well fitted falling curve with a large enough effect; inconclusive = small, poorly fitted or top-dose-only effect; inactive = no such curve, though single readings can be large or run the other way; note: the source files actives as falling curves though it sought activators and does not explain the sign; nearly all actives have a fitted effect of over 65% in size
#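 ClpP 10 microg/mL final, pH 8 Tris/KCl buffer with BSA, glycerol, Tween-20; compound pinned in; FRET-FV substrate; RT 20 min; Ex320/Em430; ΔFRET vs ADEP 5.8 microM, DMSO, no enzyme.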
# TDP1 cell noCPT: qHTS for Inhibitors of human tyrosyl-DNA phosphodiesterase 1 (TDP1): qHTS in cells in absence of CPT; DT40 Tdp1-/- hTDP1 cells, no CPT, ATP luminescence, 48 h; Potency, µM (doses to about 46.2 µM), for the others: at the top dose activity change, negative = growth inhibition, usual class: inhibitors; 420,000 tested, 15% active; note: % is set by controls: 0 for no effect and ±100 for the full control effect; nearly all actives have a fitted effect of over 55% in size
#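 Growth of hTDP1-complemented DT40 Tdp1-knockout cells is measured by ATP luminescence after at least 48 hr compound exposure at 37 °C, with DMSO substituting for the 20 nM CPT used in the parallel screen.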
# TDP1 cell CPT: DT40-hTDP1 cell growth loss with CPT; chicken DT40 Tdp1-/-;hTDP1 cells + 20 nM CPT, ATP luminescence, 48 h; Potency, µM (highest dose often 46.2 µM), for inactives: top-dose activity change, negative = growth inhibition, usual class: inhibitors; 420,000 tested, 12% active; note: % is set by controls: 0 for no effect and ±100 for the full control effect; nearly all actives have a fitted effect of over 55% in size
#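 Chicken DT40 Tdp1-/- cells complemented with human TDP1, 400 cells/well, exposed to compounds plus 20 nM camptothecin for at least 48 h at 37 C; viability read as ATP content by CellTiter-Glo luminescence.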
# TDP1 inh: inhibitors of human tyrosyl-DNA phosphodiesterase TDP1 | AID 485290 | Potency, µM (top dose mostly 130 µM), for the others: at the highest dose activity change, negative = inhibition, hits mostly inhibitors | 350,000 tested, 0.28% active | Q9NUW8 | recombinant TDP1, AlphaScreen DNA substrate cleavage; note: % is set by controls: 0 for no effect and ±100 for the full control effect; nearly all actives have a fitted effect of over 40% in size
#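 Enzyme-compound mixtures sat 15 min at room temperature, followed by a 5 min reaction with 15 nM final substrate and 10 min with AlphaScreen beads. Recombinant human Tdp1 was used at 1 nM final.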
# The depositor's hits bear a star; ? = inconclusive; nt = no result given; ! = not active in a repeat; [ ] = remark or other dose. Unless noted, calls come from the whole dose curve; as a rule, active = well fitted curve in the direction sought with a large enough effect; inconclusive = small, poorly fitted or top-dose-only effect, or another doubt; inactive = no such curve, though single readings can be large; an effect the other way counts as inactive or inconclusive. Potency is the fitted concentration of half-maximal effect.
SMILES,ClpP mod,TDP1 cell noCPT,TDP1 cell CPT,TDP1 inh
Cc1ccc(OCCN2CCN(c3nc(NCc4ccco4)c4ccccc4n3)CC2)cc1,-2%,15µM*,?,6%
Cc1cc(C)n(-c2nnc(C)n2/N=C/c2ccco2)n1,-3%,-2%,-9%,7%
COCCNc1cc(-c2ccccc2C)ncn1,nt,31%,8%,nt
COC(=O)c1cccc(S(=O)(=O)N2CCC(NC(=O)NC34CC5CC(CC(C5)C3)C4)CC2)c1,-4%,21µM*,23µM*,4%
Cc1sc2c(c1C)c(=O)n(CCc1ccccc1)c(=O)n2Cc1ccc(F)cc1,-13%,18µM*,?,5%
CCOC(=O)C(=Cc1ccccc1)C(=O)OCC,nt,nt,nt,13%
Cc1ccc(NC(=O)Nc2nnc(N(CC(C)C)CC(C)C)s2)cc1Cl,0%,16µM*,9.2µM*,3%
O=S1(=O)CCOC[C@H](c2ccccc2)N1Cc1ccc(F)cc1,1%,11µM*,?,nt
Cc1ccc(Nc2ncnc3nc[nH]c23)cc1Cl,0%,-23%,-23%,-1%
CCC(C)(C)n1nnnc1C(c1cc2cc3c(cc2[nH]c1=O)OCO3)N1CCN(C)CC1 (centres undefined),8.9µM*,-5%,-5%,4%
O=C(Cc1ccccc1)CC(CC(=O)c1ccccc1)c1ccccc1 (centres undefined),0%,23µM*,16µM*,nt
CCOC(=O)C1CCN(C(=O)C2CCN(c3nc4ccc(OC)cc4s3)CC2)CC1,0%,16µM*,13µM*,2%
Cc1ccc(NC(=O)CN2C(=O)COc3ccc(S(=O)(=O)NC4CCCC4)cc32)c(Cl)c1,0%,?,-26%,9%
Cc1nc2ncnn2c(N2CCCC(C(=O)Nc3ccc4c(c3)CCC4)C2)c1C (centres undefined),-1%,23µM*,21µM*,9%
CCOC(=O)c1cccc(NC(=O)C2COc3ccc(OC)cc3C2)c1 (centres undefined),-7%,?,?,2%
Cc1ccc(CN2CCN(Cc3ccccc3C(F)(F)F)CC2)cc1,1%,?,?,nt
CCOC(=O)C1CCN(Cc2c(O)ccc3ccccc23)CC1,28µM*,-13%,0%,6%
COc1ccc(NS(=O)(=O)c2cccc(C(=O)Nc3ccccc3C(=O)O)c2)cc1,1%,-3%,-8%,4%
CC(NCC(O)COc1ccc2ccccc2c1)c1ccccc1 (centres undefined),nt,16µM*,16µM*,nt
COc1cc2oc(=O)cc(-c3cccc(-c4ccc(C(F)(F)F)cc4)c3)c2c(OC)c1OC,?,15µM*,23µM*,0%[56.1 µM]
Cc1cccc(CSC(=N)N)c1,13µM*,?,-1%,8%
CCOC(=O)c1ccc(NC(=O)C2CCCN(c3ccc(Sc4ccc(C)cc4)nn3)C2)cc1 (centres undefined),?,8.2µM*,?,-4%
COc1ccc(S(=O)(=O)N(CC(=O)N2CCN(c3ccccc3OC)CC2)c2ccccc2)cc1,1%,12µM*,21µM*,1%
Cc1cc(/C=C2/C(=N)N3C(c4ccccc4)=CSC3=NC2=O)c(C)n1-c1ccccc1,-1%,13µM*,13µM*,4%
Fc1ccccc1N1CCN(c2ncnc3c2nc2n3CCCCC2)CC1,0%,?,?,2%
N#CCC(=O)NCCCOC(=O)Nc1ccc(Cl)c(Cl)c1,0%,?,?,-1%
Cc1ccc(-c2nc(Nc3ccc(N4CCOCC4)cc3)c3ccccc3n2)cc1,nt,23µM*,?,nt

# Screening data as filed in PubChem.
